# Test results published in PubChem BioAssay (NCATS).
# Inconclusive results are not listed. Entries that show only a call come without a potency. Calls of active or inactive are those of the source. Calls follow the shape of the dose curve; as a rule, active = well fitted curve in the direction sought with a large enough effect; inconclusive = small, poorly fitted or top-dose-only effect, or another doubt; inactive = no such curve, though single readings can be large; an effect the other way counts as inactive or inconclusive.
# Key:
# [1] = biological target: Aldehyde dehydrogenase, mitochondrial (Homo sapiens) (UniProt P05091); experiment: qHTS for Inhibitors of the Aldehyde Dehydrogenase Family (ALDH2) Primary screen (AID 2061308); also: nearly all actives have a fitted effect of over 55% in size
# [2] = biological target: Retinaldehyde dehydrogenase 3 (Homo sapiens) (UniProt P47895); experiment: qHTS for Inhibitors of the Aldehyde Dehydrogenase Family (ALDH1A3) Primary screen (AID 2061315)
SMILES,Potency [1],Potency [2]
CCC(C(=O)NC(=O)NC(C)=O)c1ccccc1 (stereo not given),inactive,inactive
CCOC(=O)c1[nH]c2c(c1C)C(=O)CCC2,inactive,inactive
O=C(/C=C/c1ccccc1)OCC1=CC[C@@H]2C(C(=O)O)=CO[C@@H](O[C@@H]3O[C@H](CO)[C@@H](O)[C@H](O)[C@H]3O)[C@H]12,inactive,inactive
CCNC(=O)c1ccc(-c2ccc3ncnc(NCC(C)(C)C)c3c2)o1,inactive,inactive
CCCn1c(-c2ccc(F)cc2)nc2c(NCCN3CCCCC3)nc(C)nc21,inactive,inactive
O=C(CSc1nnc(-c2cccc([S+](=O)([O-])N3CCCC3)c2)n1-c1ccccc1)Nc1ccc2c(c1)OCCO2,inactive,inactive
CC(C)C[C@@H]1NC(=O)[C@@H](Cc2ccccc2)NC(=O)C(CCCCCC(=O)C2CO2)NC(=O)[C@@H]2CCCCN2C1=O (stereo not given in full),inactive,inactive
O=S(=O)(NCc1ccccc1F)c1ccc(O)c2ncccc12,inactive,inactive
COc1cccc(CNc2ccc(S(=O)(=O)Nc3ccc(-c4ccccc4)cc3)cc2)c1O,inactive,inactive
CN1CCN(c2cc(-c3cc(O)c4ncccc4c3)ccn2)CC1,inactive,inactive
Cc1cc2c(s1)c1cnn(Cc3ccccc3Cl)c(=O)c1n2C,inactive,inactive
CN(C)C/C=C/C(=O)Nc1cccc(C(=O)Nc2ccc(Nc3nccc(-c4cccnc4)n3)cc2)c1,inactive,inactive
O=C(NCCc1nc2ccccc2n1CCOc1cc(F)ccc1F)C1CCCCC1,inactive,inactive
Cc1ccccc1C(=O)N1CCc2cc(-c3nc(NC(=O)CC4CCCCC4)sc3C)ccc21,inactive,inactive
CCCCN(C)C(=O)Cn1nc(-c2cncnc2)ccc1=O,inactive,inactive
O=C(NC1CCCc2c1cnn2-c1ccc(F)cc1F)C1CC1 (stereo not given),inactive,inactive
NC(=O)c1ccccc1-c1noc(-c2ccccc2F)n1,inactive,inactive
CCOc1ccc(CCNC(=O)c2cc3ccccc3o2)cc1OCC,inactive,inactive
NC(=O)c1ccc(Cc2c(-c3cccc(-c4ccccc4)c3)[nH]n(-c3nc(C(=O)O)cs3)c2=O)cc1,inactive,inactive
Cn1c(SCC(=O)c2cc3ccccc3o2)nnc1-c1ccccc1,inactive,inactive
O=C(/C=C/c1ccccc1)Nc1cccc(S(=O)(=O)Nc2ccccc2F)c1,inactive,inactive
Cc1ccc(S(=O)(=O)Nc2cnccc2C(=O)Nc2ccncc2)cc1,inactive,inactive
O=C(Cn1cc(CNC(=O)c2ccccc2)nn1)Nc1cc(C(F)(F)F)ccc1Cl,inactive,inactive
COc1ccc(OCc2nnc3n2N=C(c2ccccc2)CS3)cc1,inactive,inactive
Cc1cnc(-c2ccccc2C(C)C)nc1N(C)Cc1ccc(-c2cccnc2)cc1,inactive,inactive

SMILES,Potency [1],Potency [2]
COc1cc(O)c(C(CC(=O)N2CCOCC2)c2ccc(C)cc2)c(OC)c1 (stereo not given),inactive,inactive
O=C(Nc1ccc2ccccc2c1)Nc1nnc(-c2ccncc2)s1,inactive,inactive
COc1cccc(Cn2ncc3c4sc(Br)cc4n(C)c3c2=O)c1,inactive,inactive
O=C(OCC#CCSc1nnc(-c2cc3ccccc3cc2O)o1)c1ccc(F)cc1,inactive,inactive
Cc1nc(CNc2ncnc3ccc(-c4sc(C)nc4C)cc23)cs1,inactive,inactive
Cc1cccc(Cn2ncc3c4sc(C)cc4n(C)c3c2=O)c1,inactive,inactive
Cc1ccc(NS(=O)(=O)c2ccc3c(ccn3C)c2)cc1C,inactive,inactive
COc1ccccc1-c1nc2ccccc2s1,inactive,inactive
COc1ccc(-c2nc(Nc3ccc(F)c(F)c3)c3ccccc3n2)cc1,inactive,inactive
CC(=O)c1cccc(NC(=O)Nc2nnc(-c3ccncc3)s2)c1,inactive,inactive
O=C(Nc1nc(-c2ccccc2)cs1)c1ccncc1NS(=O)(=O)c1ccc(F)cc1,inactive,inactive
COc1cccc(NC(=S)N2CCN(c3cccc(Cl)c3Cl)CC2)n1,inactive,inactive
CCOC(=O)Nc1sc2c(c1C(N)=O)CCCC2,inactive,inactive
Cc1cc(C)nc(NC(=S)N2CCN(c3ccc4ccccc4n3)CC2)c1,inactive,inactive
COc1cccc(C2c3c(ncn(-c4ccccc4C)c3=N)Oc3ccc4ccccc4c32)c1 (stereo not given),inactive,inactive
Cc1cc2c(s1)c1cnn(Cc3cc(C(F)(F)F)ccc3F)c(=O)c1n2C,inactive,inactive
O=C(O)c1ccc(-c2noc(-c3ccccc3C(F)(F)F)n2)cc1,inactive,inactive
CC(C)Oc1ccc(C(=O)Nc2ccc(-c3nc4ccccc4[nH]3)cc2)cc1,inactive,inactive
O=C(Nc1nc(-c2ccccc2)cs1)c1ccccc1,inactive,inactive
COc1cc(O)c(C(CC(=O)N2CCC(c3ccccc3)CC2)c2ccc(C)cc2)c(OC)c1 (stereo not given),inactive,inactive
CCN1CCN(c2cccc(Nc3nn4c(=O)c5ccccc5nc4s3)c2)CC1,inactive,inactive
COc1ccc(C2Nc3ccccc3C(=O)N2Cc2ccc3c(c2)OCO3)cc1COc1c(C)cc(NC(C)=O)cc1C (stereo not given),inactive,inactive
COc1ccc(C(=O)N(Cc2cccs2)Cc2cccs2)c(O)c1,inactive,inactive
C/C=C(\C)[C@@H]1C(C)=C[C@@H]2[C@H]([C@@H]1/C=C/C=C/C(=O)O)[C@@H](C)CC[C@@H]2O,inactive,inactive
COc1cc(NS(=O)(=O)c2ccc3ccccc3c2)c2ncccc2c1,inactive,inactive
